# According to PubChem BioAssay AID2147 (National Center for Advancing Translational Sciences (NCATS), 2009):
# About 3,600 (1.6%) of roughly 230,000 compounds were called active. Not shown: some 15% with an inconclusive outcome. The call rests on the fitted dose curve; in most records, active means well fitted inhibition curve with a large enough effect (not every such curve was filed as active); inconclusive means small, poorly fitted or top-dose-only effect, or another doubt; inactive means no such curve, though single readings can be large or run the other way. Shown is part of a subset that was picked to be rich in actives. A call without a number means that no potency is given here.
# Target: Lysine-specific demethylase 4E (Homo sapiens) (UniProt B2RXH2)
# Sequence (B2RXH2 1-337 limits assumed): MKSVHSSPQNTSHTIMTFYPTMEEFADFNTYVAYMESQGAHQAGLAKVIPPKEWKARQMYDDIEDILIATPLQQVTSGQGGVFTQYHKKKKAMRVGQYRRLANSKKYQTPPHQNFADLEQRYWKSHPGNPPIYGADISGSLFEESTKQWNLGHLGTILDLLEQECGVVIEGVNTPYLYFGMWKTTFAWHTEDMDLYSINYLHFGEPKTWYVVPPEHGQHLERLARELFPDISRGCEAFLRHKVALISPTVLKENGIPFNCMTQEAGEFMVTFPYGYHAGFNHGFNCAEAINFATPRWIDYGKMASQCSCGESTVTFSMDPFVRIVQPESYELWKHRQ
# Assay: qHTS Assay for Inhibitors of Human Jumonji Domain Containing 2E (JMJD2E)
# Conditions: JMJD2E catalytic domain, FDH-coupled NADH fluorescence (FDH is formaldehyde dehydrogenase); series mostly up to 57.1 µM
# Source text: Assay Provider: Structural Genomics Consortium [SGC] Screening Center PI: Austin, C.P. Screening Center: NIH Chemical Genomics Center [NCGC] The fine interplay among methylation states of several lysine residues on the tails of histone proteins is a major determinant of the transcriptional state of the associated DNA coding regions and is commonly referred to as the histone code. Histone lysine demethylases catalyze the removal of methyl groups from methylated lysine sidechains on histones H3 and H4, thus antagonizing the reactions catalyzed by histone lysine methyltransferases. […] In search for novel inhibitors of JMJD2E demethylase, a member of the largest set of histone demethylases belonging to the Fe(II) and 2-oxoglutarate oxygenase (2OG) superfamily, we performed a quantitative high-throughput screen (Inglese 2006) by using an assay which utilizes a trimethylated peptide substrate corresponding to a fragment of histone H3 (sequence ARKme3STGGK) with detection of the formaldehyde co-product in real time by a formaldehyde dehydrogenase (FDH) coupled reaction. FDH catalyzes oxidation of formaldehyde to formic acid with the concomitant reduction of the non-fluorescent beta-nicotinamide adenine dinucleotide hydrate (NAD+) cofactor to the fluorescent NADH co-product. References: Inglese, J., Auld, D., Jadhav, A., Johnson, R., Simeonov, A., Yasgar, A., Zheng, W. and Austin, C. Proc Natl Acad Sci USA 2006, 103, 11473-11478. N. R. Rose, S. S. Ng, J. Mecinovic, B. M. Lienard, S. H. Bello, Z. Sun, M. A. McDonough, U. Oppermann and C. J. Schofield, J Med Chem, 2008, 51, 7053-7056. Sakurai, M., Rose, N., Schultz, L., Quinn, A., Jadhav, A., Ng, S., Oppermann, U., Schofield, C.J. and Simeonov, A. Mol BioSystems 2009, in press. S. Michael, D. Auld, C. Klumpp, A. Jadhav, W. Zheng, N. Thorne, C. Austin, J. Inglese and A. Simeonov, Assay Drug Dev Technol, 2008, 6, 637-657.
# Reagents and Controls: Ferrous ammonium sulfate, (+)-sodium L-ascorbate, beta-nicotinamide adenine dinucleotide hydrate (NAD+), Tween-20, formaldehyde dehydrogenase from P. putida (FDH), and disodium 2-oxoglutarate were from Sigma (St. Louis, MO). Black solid-bottom 384-well or 1,536-well assay plates were from Greiner Bio-One (Monroe, NC). Enzyme was supplied by Prof. Udo Oppermann, SGC-Oxford. The catalytic domain of human JMJD2E (residues 1-337) was produced as an N-terminally His6-tagged protein in E. coli, and purified by Ni-affinity chromatography and size-exclusion chromatography, and stored in HEPES 50 mM/ NaCl 500 mM pH 7.5, as reported in Rose 2008. The trimethylated histone peptide substrate ARK(me3)STGGK was synthesized and HPLC-purified by the Tufts University Core Facility (Boston, MA). Substrate solution (Sakurai 2009) contained 50 uM ARK(me3)STGGK, 0.00025 U/uL FDH, 50 uM 2-oxoglutarate, 250 uM NAD+, 1 mM ascorbate, and 10 uM ferrous ammonium sulfate. Controls and plate map: Buffer (150 mM HEPES pH 7.5 containing 0.01% Tween-20) in columns 3 and 4 as negative control (no enzyme) and 100 nM JMJD2E final concentration in columns 1,2, and 5-48. Assay Steps: Enzyme and buffer solutions (3 uL) were dispensed into a 1,536-well Greiner black solid-bottom assay plate. The library compounds (23 nL) were transferred using a Kalypsys pintool equipped with 1,536-pin array. The plate was incubated at room temperature (15 min), and then a 1 uL aliquot of substrate solution was added to initiate the reaction. The plate was transferred to ViewLux imager where an initial reading using standard UV optics (Ex 340 nm, Em 450 nm) was obtained. The plate was then removed from the reader, incubated for 30 minutes at room temperature, and returned to the reader for a second fluorescence reading. A fully automated robotic screening system (Kalypsys Inc, San diego, CA) was used to perform the above steps as described previously (Michael 2008). […]
# Further: nearly all actives have a fitted effect of over 50% in size.
# Potency means the concentration at half of the fitted maximal effect.
row,SMILES,Potency
1,CN(C)C1C(=O)C(C(N)=O)=C(O)[C@@]2(O)C(=O)C3=C(O)c4c(O)cccc4[C@@](C)(O)C3C[C@@H]12 (stereo not given in full),10 µM (active)
2,O=c1[nH]c(=O)n(Cc2ccccc2)c(O)c1/C=N/Nc1c(F)c(F)c(F)c(F)c1F,inactive
3,Cc1ccccc1N1C(=O)NC(=O)/C(=C\c2cc(C)n(C)c2C)C1=O,inactive
4,CCC(=NCCc1ccccc1)c1c(O)n(C2CCCCC2)c(=O)[nH]c1=O,inactive
5,CC1=C(C(=O)Nc2ccccc2)S(=O)(=O)CCO1,inactive
6,CNC(C)[C@@H](O)c1ccccc1 (stereo not given in full),inactive
7,Fc1ccc(C2N3CCCN23)cc1 (stereo not given),inactive
8,COc1ccccc1N1CCN(C(CNC(=O)Oc2ccccc2)c2cccnc2)CC1 (stereo not given),inactive
9,COC1=C[C@]23CCCN2CCc2cc4c(cc2[C@@H]3[C@@H]1O)OCO4,inactive
10,CN(C)CC1CCCCC1OC(=O)c1ccc(Cl)c(Cl)c1 (stereo not given),inactive
11,Cc1ccc(N2C(=O)NC(=O)C(CCc3ccncc3)(Cc3cccc(Cl)c3Cl)C2=O)cc1 (stereo not given),inactive
12,COc1cccc(N2C(=O)NC(=O)/C(=C\c3ccc([N+](=O)[O-])s3)C2=O)c1,17.8 µM (active)
13,C[C@H]1CC[C@@]2(NC1)O[C@@H]1C[C@H]3[C@@H]4CC=C5C[C@@H](O)CC[C@]5(C)[C@@H]4CC[C@]3(C)[C@@H]1[C@@H]2C,inactive
14,O=C(Cn1c(=O)n(CC2CS2)c2ccccc21)N1CCCCC1 (stereo not given),inactive
15,Cc1cccc(OP(=O)(Oc2cccc(C)c2)OC(c2ccccc2)C(F)(F)F)c1 (stereo not given),inactive
16,C[C@]12CC[C@@H]3C(=CCc4cc(O)ccc43)[C@@H]1CCC2=O,inactive
17,CC1CCCCN1Cc1cccnc1 (stereo not given),20 µM (active)
18,CNC(=O)O/N=C(\N)Cc1csc2ccc(Cl)cc12,inactive

row,SMILES,Potency
1,CC(=O)c1c(O)c(C)c(O)c(Cc2c(O)c3c(c(C(=O)/C=C\c4ccccc4)c2O)OC(C)(C)C=C3)c1O,20 µM (active)
2,CCCCC/C=C\C/C=C\C/C=C\C=C\[C@H](CCCC(=O)O)OO,inactive
3,O=C(COC(=O)c1ccccc1)Nc1ccc(Cl)cc1C(=O)c1ccccc1,inactive
4,O=c1oc2ccccc2c(O)c1C(c1ccccc1O)c1c(O)c2ccccc2oc1=O,inactive
5,O=C(OCC1O[C@@H](OC(=O)c2cc(O)c(O)c(O)c2)[C@@H](OC(=O)c2cc(O)c(O)c(O)c2)[C@@H](OC(=O)c2cc(O)c(O)c(O)c2)[C@@H]1OC(=O)c1cc(O)c(O)c(O)c1)c1cc(O)c(O)c(O)c1 (stereo not given in full),3.16 µM (active)
6,N#Cc1c(Cl)c(Cl)c(Cl)c(C#N)c1Cl,inactive
7,CC/C(=N\NC(=O)c1ccccc1O)c1c(O)n(Cc2ccccc2)c(=O)[nH]c1=O,25.1 µM (active)
8,CC[C@H]1CN2CCc3cc(OC)c(OC)cc3[C@@H]2C[C@@H]1C[C@H]1NCCc2cc(OC)c(OC)cc21,inactive
9,CNCC[C@H](Oc1ccc(C(F)(F)F)cc1)c1ccccc1,inactive
10,Cc1cccc(N2C(=O)NC(=O)/C(=C\c3cnn(-c4ccccc4)c3)C2=O)c1,inactive
11,C[N+]12CN3CN(CN(C3)C1)C2,inactive
12,COc1cccc(CN2CCCC(C(=O)c3ccccc3SC)C2)c1O (stereo not given),inactive
13,C/C(=C\C=C/[C@@H](C)C(=O)O)[C@H]1CN[C@H](C(=O)O)[C@@H]1CC(=O)O,12.6 µM (active)
14,CC1=C2C(=O)C3C(CC=C4CC(OC5OC(O)C(O)C(O)C5CO)CCC43C)C2CCC12OC1CC(C)CNC1C2C (stereo not given),inactive
15,c1cncc(CNC2=NCCC2)c1,inactive
16,CCOC(=O)C1SC2(C(F)(F)C(F)F)CC1(O)c1c(c(OC)c3occc3c1OC)O2 (stereo not given),inactive
17,COc1ccc(C(=O)CC2C(=O)N(C)C(=O)N(C)C2=O)cc1,inactive
